# In the library only some 19% were active in any assay of this set; here they are far more common.
# ELG1 repair inh: ELG1-dependent DNA repair inhibition. Potency, µM (doses to about 46.1 µM), inactives show at the highest dose activity change, negative = inhibition, hits mostly inhibitors. 330,000 compounds, 2.3% hits. AID 504467. HEK293T ELG1-luciferase reporter, luminescence, 16 h; DNA damage induced by 5-fluorouridine; also: potency is read from the fitted curve at half-maximal effect; nearly all actives have a fitted effect of over 55% in size
#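 Cells (2,000 per well) received 5-fluorouridine plus test compound or DMSO and were incubated 16 hr at 37 °C, 5% CO2. Luciferase activity was read by luminescence 30 min after ONE-Glo addition; signal suppression marked inhibition of damage-induced ELG1 function.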
# DT40 TDP1 no CPT: qHTS for Inhibitors of human tyrosyl-DNA phosphodiesterase 1 (TDP1): qHTS in cells in absence of CPT | Potency, µM (series often up to 46.2 µM), without a hit: top-dose activity change, negative = growth inhibition, hits mostly inhibitors | 420,000 compounds, 15% hits | DT40 Tdp1-/- hTDP1 cells, no CPT, ATP luminescence, 48 h | AID 686978, 2013; also: potency is read from the fitted curve at half-maximal effect; nearly all actives have a fitted effect of over 55% in size
#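 Cells were dispensed at 400 per well, compounds added by pin tool, plates incubated ≥48 hr at 37 °C, then CellTiter-Glo added for 30 min at room temperature before luminescence reading. Line: DT40 Tdp1-/- complemented with hTDP1; camptothecin omitted.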
# IL-1B inflam inh: inhibitors of inflammasome signaling (IL-1 beta secretion); THP-1 LPS/ATP IL-1B secretion, AlphaLISA, 16 h; active compounds read low; activity change, % at 57.5 µM; 360,000 compounds, 4.7% hits; AID 743279; in the data active = activity change below about -50%; inconclusive = mostly about -30% to -49%
#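 THP-1 cells pretreated 1 hr with compounds (up to 57.5 uM final), then stimulated with LPS (250 ng/mL final) plus ATP (1.25 mM final); secreted IL-1B measured by AlphaLISA after 16 hr, decreased signal indicating inhibition.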
# HT1080-NT tox: kills 2HG-producing HT-1080-NT fibrosarcoma cells; HT-1080-NT fibrosarcoma viability, CellTiter-Glo ATP luminescence, 48 h; Potency, µM (series often up to 46.1 µM), for the others: top-dose activity, negative = less viability, actives largely listed as cytotoxic; 360,000 compounds, 1.6% hits;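 also: NT is the 2HG producing partner of a matched IDH1 knockdown line; potency is read from the fitted curve at half-maximal effect; 0% = DMSO-treated cells and -100% = media-only wells without cells; nearly all actives have a fitted effect of over 55% in size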
#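 HT-1080-NT fibrosarcoma cells (2HG-overproducing), 750 cells/well in RPMI with 5% FBS, dosed after 2 h and incubated 48 h at 37C. CellTiter-Glo luminescence normalized to DMSO and no-cell wells; concentration-response curves fitted and classed.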
# HT1080 IDH1KD tx: kills HT-1080 cells with IDH1 knockdown; Potency, µM (doses to about 46.1 µM), for the others: at the top dose activity, negative = toxicity, usual class: cytotoxic; HT-1080 IDH1 knockdown viability, ATP luminescence, 48 h; 360,000 compounds, 2% hits;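 also: potency is read from the fitted curve at half-maximal effect; 0% = DMSO wells and -100% = cell-free medium wells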
#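 HT-1080-IDH1KD cells (IDH1 knocked down), 750/well in RPMI with 5% FBS, treated with compound 48 h at 37 degrees C. Viability by CellTiter-Glo luminescence, normalised to DMSO and no-cell wells; concentration-response curves classed.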
# DT40 TDP1 CPT: growth inhibition of DT40 Tdp1-/-;hTDP1 cells with camptothecin (screen for TDP1 inhibitors); Potency, µM (highest dose often 46.2 µM), for inactives: top-dose activity change, negative = growth inhibition, hits mostly inhibitors; 420,000 compounds, 12% hits; chicken DT40 Tdp1-/-;hTDP1 cells + 20 nM CPT, ATP luminescence, 48 h; also: potency is read from the fitted curve at half-maximal effect; nearly all actives have a fitted effect of over 55% in size
#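 Chicken DT40 Tdp1-/- cells complemented with human TDP1, 400 cells/well, exposed to compounds plus 20 nM camptothecin for at least 48 h at 37 C; viability read as ATP content by CellTiter-Glo luminescence.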
# * marks the source's active call; other numbers are inactive results; i = inactive; ? = inconclusive; . = no result given; [ ] = dose if it differs, or a comment. Unless noted, calls follow the shape of the dose curve; as a rule, active = well fitted curve in the direction sought with a large enough effect; inconclusive = small, poorly fitted or top-dose-only effect, or another doubt; inactive = no such curve, though single readings can be large; an effect the other way counts as inactive or inconclusive. Unless noted, % is scaled to controls: 0 for no effect and ±100 for the full control effect.
SMILES,ELG1 repair inh,DT40 TDP1 no CPT,IL-1B inflam inh,HT1080-NT tox,HT1080 IDH1KD tx,DT40 TDP1 CPT
CN1CCN(c2ncnc3ccc(Br)cc23)CC1,9.2µM*,?,6,-1%,1%,26µM*
Cc1ccccc1-n1c(-c2ccco2)nc2ccccc2c1=O,?,9.2µM*,-17,-12%,-16%,12µM*
COC(=O)C1=C(c2ccc(Cl)c(C(F)(F)F)c2)C[C@@H]2CC[C@H]1N2C(=O)NCc1ccco1,-17%,21µM*,-65*,0%,-7%,?
COC(=O)C1=C(c2ccc(Cl)c(C(F)(F)F)c2)C[C@@H]2CC[C@H]1N2C(=O)NCCO,23%,-29%,-5,5%,25%,-19%
Cc1ccc(C2(O)CN3CCC2CC3)cc1 (configuration not stated),1%,19%,22,4%,3%,20%
COc1cccc(-n2c(SCC(=O)c3ccc(Cl)cc3)nc3c([nH]c4ccccc43)c2=O)c1,.,4.1µM*,.,.,.,3.7µM*
COc1ccc(NC(=O)c2ccc(COCC(F)(F)C(F)F)cc2)cc1,?,?,-6,6%,1%,-25%
O=C(c1ccco1)N1CCC[C@@]2(CCN(Cc3ccncc3)C2)C1,.,-13%,.,.,.,-8%
O=[N+]([O-])c1cccc2c([N+](=O)[O-])cccc12,5%,?,-14,-1%,16%,-4%
CCCCC1C(=O)NC(=S)NC1=O,7%,.,.,.,.,.
CCOP(=O)(OCC)C(NC(=O)c1cccc2ccccc12)C(Cl)(Cl)Cl (configuration not stated),13%,-27%,i,5%,7%,?
C/C(=N\N1CCCCCC1)c1c(O)n(-c2ccc(C)cc2)c(=O)[nH]c1=O,-2%,-25%,-2,5%,-4%,1%
O=C(O)C(Br)CBr (configuration not stated),12%,?,-11,?,9%,-8%
COc1ccc(CCNc2nc3c(c(=O)n(C)c(=O)n3C)n2Cc2ccc(F)cc2)cc1OC,.,3.3µM*,.,.,.,6.5µM*
Cn1c(O)c(C=NC2CCN(Cc3ccccc3)CC2)c(=O)n(C)c1=O,-15%,1%,15,13%,10%,8%
COC(=O)C1=C(c2cccc(OCc3ccccc3)c2)C[C@@H]2CC[C@H]1N2C(=O)NCc1ccc(Cl)cc1,-22%,?,-30,-3%,-16%,?
CC(O)C1C=CC=CC(=O)OC2CC3OC4C5OC5(C)C(O)CC4(COC(=O)C(O)C(C)CCO1)C2(C)C31CO1 (configuration not stated),.,0.15µM*,-100*,?,.,0.13µM*
Cc1ccc(NC(=O)N(Cc2ccc3c(c2)OCO3)C2CCN(Cc3ccccc3)CC2)cc1C,.,29µM*,.,.,.,?
CCOP(=O)(OCC)C(O)c1ccccc1 (configuration not stated),-8%,-27%,7,0%,3%,1%
Cc1ccc(-n2c(/C=C/c3ccccc3)nc3ccccc3c2=O)cc1C,.,23µM*,.,.,.,16µM*
COC(=O)C1=C(c2ccc(F)cc2OCc2ccccc2)C[C@@H]2CC[C@H]1N2C(=O)N1CCOCC1,-14%,7.3µM*,25,0%,1%,8.2µM*
COc1ccc(CCNCc2cc(OC)cc(OC)c2)cc1,.,?,-51*,-10%,-8%,?
Cc1[nH]c2ccc(OCc3ccccc3)cc2c1CCN,?,13µM*,.,-2%,-8%,15µM*
CCC(C)NC(=O)CN1C(=O)CN=C(c2ccccc2)c2ccccc21 (configuration not stated),14%,-12%,-13,?,21%,-10%
Cc1ccc(-n2nc3c(N4CCC(C(=O)NCCc5ccccc5)CC4)nnc(C)c3c2C)cc1,.,5.8µM*,.,.,.,4.6µM*
SMILES,ELG1 repair inh,DT40 TDP1 no CPT,IL-1B inflam inh,HT1080-NT tox,HT1080 IDH1KD tx,DT40 TDP1 CPT
Nc1ccc(C2(c3ccc(N)cc3)c3ccccc3-c3ccccc32)cc1,?,15%,-171*,?,16µM*,26%
COc1ccc(-n2nnnc2C(c2cc3ccccc3o2)N2CCC(n3c(=O)[nH]c4ccccc43)CC2)cc1 (configuration not stated),.,23µM*,0,?,?,?
CCC1C(=O)OC[C@H]1Cc1cncn1C (some centres not stated),.,-6%,.,.,.,5%
O=C(CN1CCCCC1)c1ccccc1,.,-15%,.,.,.,-27%
c1cc2c3c(cccc3c1)CC2,.,-24%,.,.,.,-5%
COc1cc(C(=O)OC2C[C@H]3CC[C@@H](C2)N3)ccc1O (some centres not stated),-12%,-21%,-19,-3%,-3%,-5%
O=[N+]([O-])CCO,11%,-15%,22,19%,6%,-13%
Cc1cccc(NC2=NCCCS2)c1,7%,5%,-1,20%,18%,10%
COc1ccc(C2CC(=O)Oc3c2c(=O)oc2ccccc32)c(OC)c1OC (configuration not stated),.,-3%,.,.,.,-12%
CNc1ccc2nc3ccccc3[n+](C)c2c1,1.6µM*,0.73µM*,0,21µM*,15µM*,1.2µM*
c1ccc(-c2nc(N3CCOCC3)s[n+]2-c2ccccc2)cc1,?,?,0,8%,17%,15µM*
COc1c(C)cc(C(=O)C2CCCN(Cc3ccccn3)C2)cc1C (configuration not stated),?,18µM*,12,-1%,-10%,?
O=C(c1ccc(-c2ccccc2)cc1)C1CCCN(Cc2ccn[nH]2)C1 (configuration not stated),-8%,?,-25,-4%,-10%,?
COc1cc2c(ccc3c4cc(OC)c(OC)cc4c[n+](C)c23)cc1O,.,1.2µM*,-20,-25%,?,1.3µM*
Cc1cccc(CN2C(=O)CN=C(c3ccccc3)c3ccccc32)c1,.,5.8µM*,.,.,.,5.8µM*
COC(=O)C1=C(C)NC(=S)NC1c1ccc(N(CCCl)CCCl)cc1Cl (configuration not stated),.,21µM*,-28,0%,0%,9.2µM*
Cc1ccsc1/C=C1\C(=O)NC(=S)N(C)C1=O,?,3.3µM*,-94*,0%,-2%,5.8µM*
O=C1NC(=O)N(Cc2ccccc2Cl)C(=O)/C1=C/c1cccs1,?,4.6µM*,?,-5%,-12%,6.5µM*
CC1CCCCN1C(=O)c1ccc(N2CC3CC(C2)c2cccc(=O)n2C3)c([N+](=O)[O-])c1 (configuration not stated),-5%,-26%,-5,5%,-6%,-15%
COc1ccc2c3c1O[C@H]1[C@@H](O)C=C[C@H]4[C@@H](C2)NCC[C@@]341,.,?,.,.,.,-7%[92.5 µM]
CCCNC(=O)N1[C@H]2CC[C@@H]1C(C(=O)OC)=C(c1ccc(C(C)=O)cc1)C2,-2%,-11%,20,0%,10%,6%
Cc1cc(C)cc(-n2c(SCC(=O)NCc3ccc(F)cc3)nc3c([nH]c4ccccc43)c2=O)c1,.,16µM*,.,.,.,?

# High-throughput results as filed in PubChem BioAssay.
